Source: PubChem BioAssay
D1 PAM: potentiators of human D1 dopamine receptor; P21728; 360,000 tested, 0.036% active; HEK293 TREx D1 cells, calcium flux, dopamine EC20 potentiation; potentiation, % at 10 µM; in the data active = potentiation above about 30%; note: 0% is about no effect
Target sequence (P21728 whole entry, looked up): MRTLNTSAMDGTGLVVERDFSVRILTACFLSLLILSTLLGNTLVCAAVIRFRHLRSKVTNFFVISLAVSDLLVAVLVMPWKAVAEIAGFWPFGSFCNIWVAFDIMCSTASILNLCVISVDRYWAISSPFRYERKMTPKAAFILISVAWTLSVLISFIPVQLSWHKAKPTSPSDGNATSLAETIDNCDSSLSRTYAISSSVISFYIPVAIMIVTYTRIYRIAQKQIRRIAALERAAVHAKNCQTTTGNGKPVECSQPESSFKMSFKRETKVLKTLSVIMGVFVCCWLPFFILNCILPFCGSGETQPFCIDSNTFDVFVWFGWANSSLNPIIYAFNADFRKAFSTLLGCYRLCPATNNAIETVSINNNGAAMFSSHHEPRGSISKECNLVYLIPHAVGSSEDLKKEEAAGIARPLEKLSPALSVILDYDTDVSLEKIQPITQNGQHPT
D1 agonist: human D1 receptor agonism; 360,000 tested, 1% active; activation, % at 2 µM; P21728; HEK293 T-REx D1 cells, calcium flux, agonist mode; note: 0% is about no effect
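Tetracycline-induced HEK293 TREx D1 cells, force-coupled to calcium signalling, were dye-loaded with a no-wash calcium kit. Compound was pin-added after a 10 s baseline. Fluorescence was read kinetically at 1 cycle/s for 180 s, with calcium rises flagged as agonism.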
D1 antagonist: human D1 dopamine receptor antagonism. activity change, negative = inhibition, % at 10 µM. HEK293 TREx D1 cells, calcium flux, dopamine EC80; active compounds read low. P21728. AID 504652. 360,000 tested, 3.2% active; in the data active = activity change below about -30%; note: % is set by controls: 0 for no effect and ±100 for the full control effect
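Inducible Hek293 Trex D1 cells (tetracycline, overnight, 30 C). Calcium dye 30–90 min RT. Antagonist mode: EC80 dopamine added after 180 s compound read.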
TRHR agonist: agonists of human TRH receptor. P34981. TRHR cells, calcium flux fluo-8, FDSS agonist mode. activation, % at 2 µM. 360,000 tested, 0.18% active. AID 493084; note: 0% is about no effect
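Steps: seed TRHR cells overnight; add fluo-8 no-wash Ca dye, RT 30 min–1.5 h; record 10 s baseline; pin-transfer compounds; monitor fluorescence 1 cycle/s for the agonist window. Calcium increases flag candidate agonists.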
TRHR enhancer: TRH receptor (human) allosteric enhancement | P34981 | TRHR cells, fluo-8 calcium fluorescence, EC20 TRH enhancement | enhancement, % at 2 µM | 360,000 tested, 0.66% active | AID 493056; in the data active = enhancement above about 30%; note: 0% is about no effect
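TRHR-expressing cells loaded with fluo-8 calcium dye were read kinetically (ex 480/em 530) during compound addition, then stimulated with an EC20 of TRH (10 nM final). Enhancement of the Gq-mediated intracellular calcium response was scored.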
GRP78 ERSR act: induces the endoplasmic reticulum stress response in human glioma cells; AID 602332; 420,000 tested, 0.02% active; Potency, µM, for the others: at the top dose activation, actives largely listed as activators; U87-MG GRP78 promoter luciferase reporter, 16 h; active = well fitted activation curve with a large enough effect; note: potency is the fitted concentration of half-maximal effect; series mostly up to about 76 µM; % of control where 0% means no effect; nearly all actives have a fitted effect of over 35% in size
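ERSR induction read as luciferase luminescence (Bright-Glo, 10 min at room temperature) in stably transfected human U87-MG glioma cells exposed to compounds for 16 h, using GRP78 as sensor.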
Numbers without * were called inactive. Hits are enriched below; roughly 4% of the tested compounds scored in any of these assays. Cut-off read from the data, not from the text of the source, unless noted: active = activation above about 30%; inactive = the rest.

Screening CCC(C)Oc1ccc(C(=O)Nc2ccc(CN3CCOCC3)cc2)cc1 (configuration not stated) returned D1 PAM -7, D1 agonist 16, D1 antagonist -12, TRHR agonist 1, TRHR enhancer -6 and GRP78 ERSR act 1%.
`COc1cc(N2CCCC2)c(OC)cc1/C=C(/C#N)c1ccc(Br)cc1` gave D1 PAM -4, D1 agonist 39*, D1 antagonist -15, TRHR agonist 8, TRHR enhancer 1 and GRP78 ERSR act -2%.
For Clc1ccc(CCNC(c2nnc(-c3ccccc3)o2)c2ccccc2Cl)cc1 (configuration not stated) the results were D1 PAM 7, D1 agonist 69*, D1 antagonist -10, TRHR agonist -1, TRHR enhancer 5 and GRP78 ERSR act -2%.
For O=C(O)Cn1cc(/C=C2/NC(=O)N(c3ccc(Cl)cc3)C2=O)c2ccccc21 the results were D1 PAM 0, D1 agonist 2, D1 antagonist -5, TRHR agonist 0, TRHR enhancer 9 and GRP78 ERSR act 3%.
CCn1c2ccccc2c2cc(NC(=O)c3ccc(=O)oc3)ccc21 was read as D1 PAM 0, D1 agonist 16, D1 antagonist 2, TRHR agonist 8, TRHR enhancer -3 and GRP78 ERSR act 0%.
N=C1c2ccccc2CN1c1ccc(N2CCOCC2)c(S(=O)(=O)Nc2ccc(Cl)cc2)c1 was read as D1 PAM -3, D1 agonist 83*, D1 antagonist -7, TRHR agonist -1 and TRHR enhancer -1.
Screening O=C(c1ccccc1F)c1cc2c(cc1[N+](=O)[O-])OCCO2 returned D1 PAM -2, D1 agonist 2, D1 antagonist -9, TRHR agonist -1, TRHR enhancer 6 and GRP78 ERSR act 3%.
Screening COc1ccc(N=C2NC(=O)/C(=C/c3ccc(O)c(OC)c3)S2)cc1 returned D1 PAM -8, D1 agonist 13, D1 antagonist -5, TRHR agonist 12, TRHR enhancer 1 and GRP78 ERSR act 6%.
O=[N+]([O-])c1ccc2nc(-c3ccc(Cl)cc3)[nH]c2c1 was read as D1 PAM -4, D1 agonist 27, D1 antagonist -49*, TRHR agonist 1, TRHR enhancer -15 and GRP78 ERSR act -3%.
Screening CSc1ccccc1NC(=O)COC(=O)c1ccccc1Cc1ccccc1 returned D1 PAM -4, D1 agonist 9, D1 antagonist 3, TRHR agonist 1, TRHR enhancer -4 and GRP78 ERSR act 0%.
For O=C(CCC(=O)OCC(F)(F)C(F)F)Nc1ccc(F)cc1F the results were D1 PAM -4, D1 agonist 3, D1 antagonist -60*, TRHR agonist 0, TRHR enhancer 5 and GRP78 ERSR act -5%.
`CCc1ccc(N2CCn3c2nc2c3c(=O)n(Cc3ccc(F)cc3)c(=O)n2C)cc1` gave D1 PAM -6, D1 agonist 11, D1 antagonist -46*, TRHR agonist 0, TRHR enhancer -5 and GRP78 ERSR act -1%.
For CC(=O)c1cccc(NC(=O)C(C)OC(=O)c2ccc(S(C)(=O)=O)c([N+](=O)[O-])c2)c1 (configuration not stated) the results were GRP78 ERSR act -12%.
For CC1=NN(c2ccccc2)C(=O)/C1=C/N(C)C the results were D1 PAM -1, D1 agonist 0, D1 antagonist -13, TRHR agonist 0, TRHR enhancer -8 and GRP78 ERSR act -1%.
For CN1CCN(CCNC(=O)Nc2ccccc2C(F)(F)F)CC1 the results were D1 PAM -6, D1 agonist 1, D1 antagonist 12, TRHR agonist 0, TRHR enhancer -5 and GRP78 ERSR act -2%.
`O=C(O)C1CCCN1C(=O)Nc1ccc(F)cc1` (configuration not stated) gave D1 PAM 11, D1 agonist 1, D1 antagonist -16, TRHR agonist 0, TRHR enhancer 1 and GRP78 ERSR act -3%.
For CC1CC(C)CN(C(=O)c2ccc3c(c2)N(Cc2ccccc2)CCS3)C1 (configuration not stated) the results were D1 PAM 7, D1 agonist 2, D1 antagonist -7, TRHR agonist 0, TRHR enhancer -11 and GRP78 ERSR act -4%.
For CN(C)CCCN(C(=O)c1ccc(S(=O)(=O)N2CCCCC2)cc1)c1nc2cc3c(cc2s1)OCO3 the results were D1 PAM 1, D1 agonist 33*, D1 antagonist -4, TRHR agonist 3, TRHR enhancer 1 and GRP78 ERSR act -6%.
Screening O=C(O)COc1ccc(/C=C2/SC(=S)N(Cc3ccccc3)C2=O)cc1 returned D1 PAM 1, D1 agonist 1, D1 antagonist 2, TRHR agonist 0, TRHR enhancer 7 and GRP78 ERSR act -6%.
`CCN1C(=S)SC(=O)C1=C1C=C(C)N(Cc2ccco2)C(C)=C1` gave D1 PAM 5, D1 agonist 171*, D1 antagonist -9, TRHR agonist 0, TRHR enhancer 3 and GRP78 ERSR act -6%.
Screening O=C1CN(C(=O)CSc2nc3ccccc3c(=O)n2Cc2ccc(F)cc2)c2ccccc2N1 returned D1 PAM -8, D1 agonist 10, D1 antagonist -59*, TRHR agonist 0, TRHR enhancer -6 and GRP78 ERSR act -6%.
`COc1cccc(C(=O)Nn2c(C)nnc2-n2nc(C)cc2C)c1` gave D1 PAM -2, D1 agonist -1, D1 antagonist 3, TRHR agonist 0, TRHR enhancer 5 and GRP78 ERSR act -2%.
For CN1CCN(S(=O)(=O)c2cccc(C(=O)N(C)CC(=O)Nc3ccc(F)c(F)c3F)c2)CC1 the results were D1 PAM -9, D1 agonist 179*, D1 antagonist 11, TRHR agonist 0, TRHR enhancer 6 and GRP78 ERSR act -5%.
`CCOc1ccc2oc(C(=O)NNC(=O)c3csc(N4CCOCC4)n3)c(C)c2c1` gave D1 PAM -17, D1 agonist 2, D1 antagonist -38*, TRHR agonist -1, TRHR enhancer -1 and GRP78 ERSR act -1%.
Screening COc1ccccc1NC(=O)C(=O)NCC(c1ccco1)N1CCc2ccccc21 (configuration not stated) returned D1 PAM -1, D1 agonist 0, D1 antagonist 12, TRHR agonist 0, TRHR enhancer 33* and GRP78 ERSR act -3%.
